The record followed here is PubChem BioAssay AID1745847 (National Center for Advancing Translational Sciences (NCATS), 2022).

Among all 2,100 compounds or so, about 670 (32%) were called active. Inconclusive results (about 50%) are left out. The list shows a part of the results. Values without a mark were called inactive. Calls come from the whole dose curve; as a rule, active = well fitted inhibition curve with a large enough effect; inconclusive = small, poorly fitted or top-dose-only effect; inactive = no such curve, though single readings can be large or run the other way.
% is set by controls: 0 for no effect and ±100 for the full control effect; potency is the fitted concentration of half-maximal effect.

This assay in a line: CMV-Luciferase Counterscreen for Inhibitors of ATXN expression. Note: nearly all actives have a fitted effect of over 55% in size. Conditions: HEK-293 CMV-luciferase reporter, luminescence, 24 h; series mostly up to 57.5 µM; activity change, negative = inhibition: at the top concentration. An excerpt:
PI: Daniel Scoles Ph.D. University of Utah School of Medicine, Salt Lake City, Utah MLPCN Grant: NS073009 Spinocerebellar ataxia type 2 (SCA2) is a multisystem neurodegenerative disease caused by a dominantly acting mutation leading to expansion of a polyQ domain in the ataxin-2 protein (ATXN2). SCA2 patients develop progressive ataxia and later lose function in other neuronal systems. Prominent parkinsonian signs develop in some patients. Like many neurodegenerative disorders, no symptomatic or disease-modifying treatments are known. The primary objective of the proposed research is to identify compounds inhibiting ATXN2 expression and to test them for efficacy in SCA2 mouse models. We have developed a cell-based assay paired with an in vivo mouse model using identical luciferase expression constructs. This approach takes advantage of an ATXN2-luciferase transgene, with the luciferase gene flanked by the upstream and downstream portions of the ATXN2 gene. Here we describe a 5-7 dose quantitative high thoroughput screen (qHTS) for compounds lowering ATXN2 expression. We screened the NIH Molecular Libraries Small Molecule Repository (MLSMR) and NCGC's mechanistically annotated (MIPE) and drug repurposing (NPC) collections of compounds for lowering expression of an ATXN2-luciferase reporter in HEK-293 cells. The assay is a multiplexed cell viability assay to ensure target reduction in the absence of cytotoxicity. Secondary qHTS assays included a CMV-luciferase reporter expressed in HEK-293 cells as well as a biochemical assay using recombinant luciferase to detect inhibitors of the reporter enzyme. Compounds that inhibit ATXN2 expression but is not cytotoxic were selected for confirmatory and secondary screens.
PROTOCOL TABLE (as described by Inglese J, Shamu CE and Guy RK. 2007) SEQUENCE No. (e.g., 1, 2, 3, etc.); PARAMETER (e.g., Cells, Incubation, Reagent, etc.); VALUE; DESCRIPTION. 1; Cells; 4 uL; white, solid bottom, 1536-well Greiner assay plate. 2; Incubation; 2 hr; 37 degree C in 5% humidified CO2. 3; Compounds; 23 nL; Kalypsis pintool (Wako USA) equipped with a 1536-well pin head. 4; Incubation; 24 hr; 37 degree C in 5% humidfified CO2. 5; Reagent; 1 uL; Gly-Phe-7-Amino-4-trifluoromethylcoumarin. 6; Incubation; 30 min; 37 degree C in 5% humidfified CO2. 7; Detection; Fluorescence; Viewlux plate reader (PerkinElmer). 8; Reagent; 3 uL; SteadyGlo luciferase solution (Promega). 9; Incubation; 5 min; room temperature. 10; Detection; Luminescence; ViewLux plate reader (PerkinElmer). NOTES (numbers refer to Sequence numbers above) 1. HEK-293 cells expressing CMV-luciferase reporter (designated as SC cells) were suspended in phenol-red free DMEM and dispensed in assay plates using a Multidrop Combi dispenser (Thermo Fisher Scientific). 2. Assay plates were incubated. Evaporation was prevented by covering assay plates with metal lids containing holes to allow gas diffusion. 3. Compounds were added in a dose response manner with the final concentrations of 57, 11.4, 2.28, 0.46, 0.091, 0.018, 0.0037 uM. Vehicle-only plates, with DMSO being pin-transferred to columns 5-48, were inserted uniformly at the beginning and the end of each library to monitor and record any shifts in assay performance. 5. 125 uM Gly-Phe-7-Amino-4-trifluoromethylcoumarin (MP Biomedicals) working concentration was used at a final concentration of 25 uM. 7. To assess cell viability; the assay plates were read using the ViewLux high-throughput CCD imager (PerkinElmer), wherein single end-point fluorescence measurement was acquired (excitation 405/10; emission 540/25 nm). 8. Detection reagent SteadyGlo Luciferase (Promega) was added to the assay plate. 10. Luminescence is then measured on the ViewLux imager equipped with a clear emission filter using a 2 sec exposure. […]
(In general: The purpose of a counterscreen is to sort out artefacts and off-target activity.)
Turning to `CN(C)S(=O)(=O)c1cccc(N2C(=O)CC3(CCCCC3)CC2=O)c1`, the activity change, negative = inhibition is -19.6% [at 11.4 µM].

With `Cc1ccc(/C=N/Nc2ccnc3cc(Cl)ccc23)c(C)c1`, the Potency was 14.1 µM (active).

In the case of `Cc1ccc(S(=O)(=O)N2CCc3ccccc3CC2)cc1`, the Potency was 0.794 µM (active).

Turning to `CC(=O)Nc1ccc(C(=O)N/N=C/c2cc(Br)cc(Br)c2O)cc1`, the Potency is 11.2 µM (active).

Take `CC1(C)C(C=C(Cl)Cl)C1C(=O)Nc1ccc([N+](=O)[O-])cc1` (centres undefined): the Potency was 20 µM (active).

Consider `CCOc1cc(C=C(C(=O)OC)C(=O)OC)ccc1OCc1ccc([N+](=O)[O-])cc1`, for which the Potency is 25.1 µM (active).

On to `O=C(Cc1coc2cc3c(cc12)CCC3)OCC(=O)N1CCCC1=O`, for which the Potency was 15.8 µM (active).

Consider `CCCc1cnc(NCCNCC(O)COc2ccc(Cl)c(Cl)c2)nc1` (centres undefined), for which the Potency is 31.6 µM (active).

On to `N#C/C(=C\Nc1ccc2cn[nH]c2c1)c1nc(-c2ccc(Cl)cc2)cs1`, for which the activity change, negative = inhibition was 11% [at 11.4 µM].

On to `CCN(CC)CCNc1ccc(CO)c2sc3ccccc3c(=O)c12`, for which the Potency was 17.8 µM (active).

With `O=C(CP(=O)(c1ccccc1)c1ccccc1)N/N=C/c1cc(Br)cc(Br)c1O`, the Potency was 1.78 µM (active).

In the case of `COc1cccc(/C=N/NC(=O)c2ccc(-c3ccccc3)cc2)c1O`, the Potency was 2 µM (active).

With `Oc1c(CN2CCCCC2)ccc2cccnc12`, the Potency is 12.6 µM (active).

Consider `Cc1ccccc1OCC(=O)N/N=C/c1cccc2cccnc12`, for which the Potency is 15.8 µM (active).

As to `COc1ccc(-c2cnc3c(NC=O)cc(-c4ccccc4OC)cn23)cc1OC`, the “activity change, negative = inhibition” value is 153%.

Take `Oc1c(C(Nc2ccccn2)c2cccnc2)cc(Cl)c2cccnc12` (centres undefined): the Potency is 12.6 µM (active).

Turning to `NC(=Nc1nc(-c2ccccn2)cc2ccccc12)c1ccccn1`, the Potency was 0.0398 µM (active).

Consider `c1ccc(CNc2nc(-c3ccccn3)nc3ccccc23)cc1`, for which the Potency is 4.47 µM (active).

For the molecule `COc1ccc2oc(/C=C/N(C)C)c(C(=O)c3ccc(Cl)cc3)c2c1`, the Potency is 12.6 µM (active).

Regarding `O=C(N/N=C/c1cc(Br)ccc1O)c1ccncc1`, the Potency is 1 µM (active).

Turning to `CC(=O)Oc1ccc(N(C(C)=O)S(=O)(=O)c2cccs2)c2ccccc12`, the Potency was 25.1 µM (active).

For the molecule `COc1ccc(CSCC(=O)N/N=C/c2ccccc2O)cc1`, the Potency is 25.1 µM (active).

For the molecule `COc1ccc([C@@]2(C(C)C)ON(c3ccccc3C(F)(F)F)C2=O)cc1`, the activity change, negative = inhibition was -27.1% [at 11.4 µM].

Turning to `C=CCNc1oc(-c2ccc(Cl)cc2)nc1C#N`, the “activity change, negative = inhibition” value is -10.5%.

Turning to `O=C(Nc1ccc2c(c1)CCC2)C1CCN(c2c3c(nc4ncnn24)CCC3)CC1`, the Potency was 7.08 µM (active).

In the case of `Cc1cc(O)c(C(C)C)cc1N=Cc1ccccc1[N+](=O)[O-]`, the “activity change, negative = inhibition” value is -23.9%.

Take `CCN(CC)c1nc(-c2ccccn2)nc(-c2ccccc2)c1C#N`: the Potency is 7.08 µM (active).

Turning to `O=C(c1cccc(Cl)c1)c1nn(-c2ccccc2)c(=O)cc1C(F)(F)F`, the Potency was 25.1 µM (active).

In the case of `NC(Cc1ccccc1)c1csc(Nc2nccc(C(F)(F)F)n2)n1` (centres undefined), the “activity change, negative = inhibition” value was 5.13%.

Take `Oc1cccc(C(Nc2nccs2)c2ccc3cccnc3c2O)c1` (centres undefined): the Potency was 2.82 µM (active).

Consider `COc1ccc(S(=O)(=O)N(C)C)cc1NC(=O)C1CCN(c2ncnc3sc(C)c(C)c23)CC1`, for which the Potency is 10 µM (active).

For `COc1cc2nc(CN(C)Cc3ccc(SC)cc3)[nH]c(=O)c2cc1OC`, the “activity change, negative = inhibition” value was 4.26%.

Regarding `O=C(N/N=C\c1c(O)ccc2ccccc12)c1cncc(Br)c1`, the Potency was 0.282 µM (active).

For `CN(C)C(=O)c1cccc(-c2cnc3c(NC=O)cc(-c4ccccc4N(C)C)cn23)c1`, the activity change, negative = inhibition is -27.7% [at 11.4 µM].

For the molecule `CSc1nc(-c2ccc(Cl)cc2)nc(N)c1C#N`, the activity change, negative = inhibition was -7.46% [at 11.4 µM].

For the molecule `CC(C)(CO)NCc1c(OCc2ccc(Cl)cc2)ccc2ccccc12`, the “activity change, negative = inhibition” value is -25.8%.

With `O=C(N/N=C/c1cc([N+](=O)[O-])ccc1O)c1cc(-c2ccccc2)nc2ccccc12`, the Potency is 1.78 µM (active).

For `CCCCN(C(=O)c1cccc2c(=O)c(C)c(-c3ccccc3)oc12)c1ccccc1`, the Potency is 12.6 µM (active).

As for `COc1ccc(C(=O)Cn2c(C(=O)/C=C/c3ccccc3)nc3ccccc32)cc1`, the activity change, negative = inhibition is 92.9% [at 11.4 µM].

Take `COc1cc(C=CC(=O)c2ccccc2)cc(OC)c1OC`: the “activity change, negative = inhibition” value was -4.63%.

For the molecule `COc1ccc(/C=N/Nc2cc(N3CCCC3)nc(N3CCCC3)n2)cc1`, the activity change, negative = inhibition was -17.8% [at 11.4 µM].

Regarding `CCCCOC(=O)/C=C\C(=O)NC(N)=O`, the Potency was 14.1 µM (active).

Turning to `Fc1ccc2[nH]c3c(N4CCSCC4)ncnc3c2c1`, the Potency is 3.16 µM (active).

For the molecule `COc1cc(Nc2ncc3c(n2)CCN(C(=O)Nc2ccc(C(C)C)cc2)C3)cc(OC)c1OC`, the activity change, negative = inhibition was -3.4% [at 11.4 µM].
